# Results taken from PubChem BioAssay AID868 (SRMLSC, 2007).
# The whole screen tested about 190,000 compounds, of which about 3,500 (1.8%) were called active.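 The calls were made as follows: active = inhibition above a set limit, 3 SD over mean compound inhibition (cut at about 8.4% in these data); inactive = the rest.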 What follows is part of a selection rich in actives, with near analogues and random picks from the rest.
# Assay: inhibitors of the yeast RAM network, primary screen, dse1pr::URA3 reporter, 5-FOA selection (AID 868);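 also: 0% = DMSO-only wells with no growth and 100% = 10 µM 1-NA-PP1 full growth; inhibition rescues growth on 5-FOA so higher OD means more RAM inhibition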
# Details: S. cerevisiae dse1pr::URA3 reporter, 5-FOA growth OD615, 2 d; at 50 µM; hits give high values; analog-sensitive cbk1-as2 kinase mutant strain
row,SMILES,inhibition
1,CC(C)C(=O)Nc1oc(-c2ccccc2)cc1C#N,1.62% (inactive)
2,COc1cccc2cc(/C(C)=N/NC(=O)c3ccco3)oc12,1.11% (inactive)
3,Cc1ccc(-c2cc(C(=O)N/N=C/C=C/c3ccccc3)n[nH]2)o1,2.69% (inactive)
4,CCOC(=O)c1sc2nc(CSCC(=O)OCc3ccc(C(=O)OC)o3)[nH]c(=O)c2c1C,12.6% (active)
5,CC(=O)c1ccc(NC(=S)NC(=O)CC(C)C)cc1,0.87% (inactive)
6,O=C(NC(=S)Nc1ccc(S(=O)(=O)Nc2ncccn2)cc1)c1cccc(Br)c1,6.97% (inactive)
7,COc1cc(OC)cc(-c2nc3nc(C)c(CCC(=O)NCc4ccco4)c(C)n3n2)c1,5.8% (inactive)
8,O=C(Nc1ccccc1)N1CCN(C(=O)Nc2ccccc2)CC1,2.76% (inactive)
9,CCCCS(=O)c1snnc1C (stereo not given),-0.12% (inactive)
10,Cc1cccc(-n2c(SCC(=O)Nc3cccc(S(=O)(=O)NC4=NCCCCC4)c3)nc3ccccc3c2=O)c1C,11.7% (active)
11,COc1cc2ccccc2cc1C(=O)Nc1ccc(S(=O)(=O)Nc2cc(C)on2)cc1,9.69% (active)
12,CC(C)Oc1ccc(Cc2n[nH]c(=S)n2Cc2ccccc2)cc1Cl,9.13% (active)
13,CCn1c(COc2ccc(OC)cc2)nnc1SCC(=O)Nc1cc(OC)ccc1OC,0.11% (inactive)
14,O=[N+]([O-])c1cc(S(=O)(=O)Nc2cccc(Cl)c2)ccc1N=Nc1c(O)[nH]c2ccccc12,7.97% (inactive)
15,COc1cccc(CC2(CO)CCCN(CC3=Cc4cc(OC)ccc4OC3)C2)c1 (stereo not given),0.13% (inactive)
16,CSc1nc2c(c(=O)[nH]1)C(c1cccc(Cl)c1Cl)CC(=O)N2 (stereo not given),5.93% (inactive)
17,CCN(CC(=O)NC(=O)NCc1ccccc1)Cc1nc2ccccc2c(=O)[nH]1,0.8% (inactive)
18,COc1ccc(Sc2nc(-c3ccccc3)ncc2OC)cc1,4.55% (inactive)
19,CCCCC(C(=O)OCC(=O)c1ccc(OC)cc1)N1C(=O)c2ccccc2C1=O (stereo not given),12.2% (active)
20,N#C/C(=C(/O)COC(=O)COc1ccc(Cl)cc1)c1nc2ccccc2[nH]1,3.15% (inactive)
21,CCC(C(=O)OCC(=O)Nc1ccc(C(=O)Nc2ccc(OC)cc2)cc1)c1ccccc1 (stereo not given),4.72% (inactive)
22,CCC(C)(C)c1ccc(Oc2ccc(NC(=O)COC(=O)C3=COCCO3)cc2)cc1,12.6% (active)
23,CC(=O)N1CCN(c2cccc(C)c2C)CC1,2.09% (inactive)
24,COc1ccccc1N1CCN(C(=O)c2cc3c(-c4ccc(Cl)cc4)nn(C)c3s2)CC1,5.62% (inactive)

row,SMILES,inhibition
1,CC(NC(=O)COC(=O)c1ccc(Cl)cc1O)c1ccc(F)cc1 (stereo not given),3.6% (inactive)
2,O=C(COC(=O)CC1CC2CCC1C2)NC(=O)NC1CCCC1 (stereo not given),0.76% (inactive)
3,NS(=O)(=O)c1ccc(NC(=S)NC(=O)c2cccnc2)cc1,0.14% (inactive)
4,Cc1cc(C)nc(NS(=O)(=O)c2ccc(N/C=C\C(=O)c3cccs3)cc2)n1,3.54% (inactive)
5,COc1ccc(-c2noc(CN(C)S(=O)(=O)c3ccc(C)cc3)n2)cc1,9.12% (active)
6,CCOc1cc(/C=C2/C(=N)N3OC(C)=CC3=NC2=O)ccc1OC,4.09% (inactive)
7,O=C(NCc1ccco1)c1nc(-c2ccccc2)n(-c2ccccc2)n1,0.66% (inactive)
8,CCOc1ccc(CN(Cc2ccco2)C(c2cccs2)c2nnnn2C(C)(C)C)cc1 (stereo not given),15.1% (active)
9,CCc1ccc(/C=C2\SC(N3CCOCC3)=NC2=O)cc1,2.12% (inactive)
10,N#Cc1ccc(C(=O)Nc2nc(-c3cccs3)c(C(=O)C(F)(F)F)s2)cc1,3.01% (inactive)
11,COc1ccc2c(c1)CCc1c(C(=O)N3CCc4ccccc4C3)noc1-2,12.2% (active)
12,COc1ccc(C2CC(c3cccs3)=NN2c2ccc(F)cc2)cc1OC (stereo not given),2.78% (inactive)
13,Cn1c(=O)c2cc(S(=O)(=O)NCCC(=O)Nc3ccc(F)cc3F)ccc2n(C)c1=O,2.64% (inactive)
14,CCCCNC(=O)CSc1nc2ccc(NC(=O)CSc3nnc(N)s3)cc2s1,2.71% (inactive)
15,C=CCn1c(SCn2nnc3ccccc3c2=O)nnc1-c1ccc(Cl)cc1,1.52% (inactive)
16,COc1cccc(C(=O)Nc2cc3c(cc2Br)OCCCO3)c1,1.75% (inactive)
17,Cc1ccc(C(=O)NC(=S)Nc2ccc(N3CCOCC3)cc2)cc1,0.79% (inactive)
18,O=C(CN1CCOCC1)Nc1c(Cl)cc(Cl)cc1Cl,-0.37% (inactive)
19,O=C(CCCNS(=O)(=O)c1cccc2nsnc12)NCCN1CCN(c2ccccc2F)CC1,-1.28% (inactive)
20,COc1ccc(-n2nc3c(c2NC(=O)Cc2cccc(C)c2)CS(=O)C3)cc1 (stereo not given),0.7% (inactive)
21,Cc1ccc(NC(=O)C(=O)NCc2ccco2)c(C)c1,4.33% (inactive)
22,CCOC(=O)C(C)n1nc(-c2ccccc2)c2ccccc2c1=O (stereo not given),0.13% (inactive)
23,Cc1c(C(=O)NCCN2C(=O)S/C(=C\c3cccs3)C2=O)cccc1[N+](=O)[O-],2.49% (inactive)
24,COc1cccc(C(=O)Nc2ccc(N3CCCC3)cc2)c1,1.61% (inactive)

row,SMILES,inhibition
1,O=[N+]([O-])c1ccc2oc(-c3cccc(O)c3)nc2c1,13.2% (active)
2,CC(C)(C)c1ccc(/C=C2\SC(=O)N=C2N)cc1,3.69% (inactive)
3,C=CCn1c(-c2ccc(Cl)cc2)ccc(C#N)c1=O,10.6% (active)
4,CC(NC(=O)COC(=O)C1CCN(S(=O)(=O)c2ccccc2C(F)(F)F)CC1)c1ccccc1 (stereo not given),8.48% (active)
5,Cc1cccc(/C(N)=N/OC(=O)c2ccccc2Cl)c1,-0.84% (inactive)
6,COc1ccc(F)c(-c2nc(CN3CCC(c4ccccc4)CC3)c(C)o2)c1,1.5% (inactive)
7,COC(=O)c1ccc(NC(=S)Nc2cccc(C)n2)cc1,3.21% (inactive)
8,COc1cc(C(=O)NNC(=O)c2ccc(S(=O)(=O)N3CCCCC3)cc2)cc(OC)c1OC,3.63% (inactive)
9,O=c1[nH]c(N2CCN(Cc3ccc4c(c3)OCO4)CC2)nc2c1CCCC2,0.84% (inactive)
10,N#Cc1nc(Cc2cccc3ccccc23)oc1NCc1ccc2c(c1)OCO2,11% (active)
11,CCN(CC(=O)NCc1cccs1)C(=O)c1ccccc1F,1.03% (inactive)
12,CC1CCN(C(=S)c2cccc([N+](=O)[O-])c2)CC1,-0.74% (inactive)
13,NC(N)=Nc1nc2ccc(Br)cc2c(=O)[nH]1,-0.37% (inactive)
14,O=C1/C(=C/c2cccs2)CCC1C1CCCC1 (stereo not given),2.26% (inactive)
15,FC(F)(F)c1cnc(Oc2ccccc2-c2nnc(-c3ccc(Cl)cc3)o2)c(Cl)c1,4.37% (inactive)
16,CC(C)Nc1nnc(SCC(=O)c2c[nH]c3ccccc23)s1,0.26% (inactive)
17,COc1cc(/C=C/C(=O)O)cc(S(=O)(=O)Nc2ccccc2SC)c1OC,5.01% (inactive)
18,COc1cc(N2C(=O)c3ccccc3C2=O)c(Cl)cc1C(=O)OCC(=O)N1CCOCC1,0.61% (inactive)
19,Cc1cc(OC(=O)c2ccccc2Cl)ccc1N1C(=O)CCC1=O,-1.28% (inactive)
20,COc1ccc([N+](=O)[O-])cc1NC(=O)CC1SC(=Nc2cccc(C)c2C)N(/N=C(\C)c2ccc(C)cc2)C1=O (stereo not given),9.07% (active)
21,COCCCNc1nc2c(-c3cccc(C(F)(F)F)c3)nnn2c2ccccc12,4.26% (inactive)
22,CC1=C(C(=O)OCc2ccccc2)C(c2ccc(C(F)(F)F)cc2)NC(=O)N1CCCCCC(=O)O (stereo not given),7.19% (inactive)
23,COc1ccc(OCC(=O)OCC(=O)Nc2ccc(S(=O)(=O)N3CCCCC3)cc2)cc1,4.54% (inactive)
24,O=C1/C(=C/c2cccs2)CCc2ccccc21,-0.39% (inactive)

row,SMILES,inhibition
1,CC(=O)NC1(c2ccc(F)cc2)CCN(C(=O)c2c(F)cccc2F)CC1,-0.25% (inactive)
2,Cc1ccc(CN2CCC(N3CCC(C(=O)NCC4CCCO4)CC3)CC2)o1 (stereo not given),1.95% (inactive)
3,O=C(CSc1nncs1)NC1CCCc2ccccc21 (stereo not given),0.4% (inactive)
4,NC(=O)CCC(NS(=O)(=O)c1ccc(Cl)cc1)C(=O)NCc1ccccc1Cl (stereo not given),2.16% (inactive)
5,CCOc1c(Cl)cc(/C=N/O)cc1OC,2.16% (inactive)
6,Cn1c2ccccc2c(=O)c2c(O)cccc21,11.3% (active)
7,Cc1cc(C)cc(NC(=O)CSc2ccccc2)c1,1.47% (inactive)
8,O=C(/C=C/c1ccccc1)c1ccccc1O,-0.67% (inactive)
9,O=C(CSc1ccccc1)Nc1nnc(/C=C/c2ccccc2)s1,3.72% (inactive)
10,Cc1cc(C)c(C(N)=O)c(Cl)n1,-0.5% (inactive)
11,COc1cc(CN(C)Cc2nc3cc(C(F)(F)F)ccc3c(=O)[nH]2)ccc1OC(F)F,2.67% (inactive)
12,CCOc1ccccc1NC(=O)CCc1ccc(C)o1,1.75% (inactive)
13,CC(=O)NC1C(Oc2ccc(C=O)cc2)OC(COC(C)=O)C(OC(C)=O)C1OC(C)=O (stereo not given),1.12% (inactive)
14,Cc1ccc(Cl)cc1N1CCN(C(=O)c2cccc3c(=O)c(C)c(-c4ccccc4)oc23)CC1,8.43% (active)
15,COc1ccc(CCNC(=O)CCn2c(=O)c3ccccc3n(CC(=O)NCC3CCCO3)c2=O)cc1OC (stereo not given),4.36% (inactive)
16,N#C/C(=C\c1ccccc1C(F)(F)F)C(=O)Nc1ccccc1F,1.21% (inactive)
17,CCOc1ccc(Cn2c(SCCCCC#N)nc3c2c(=O)n(C)c(=O)n3C)cc1OCC,1.06% (inactive)
18,CSc1ccccc1-c1nnc(-c2ccc(Cl)cc2)o1,15.5% (active)
19,CC(=O)Nc1ccn(Cc2c(F)cccc2Cl)n1,0.11% (inactive)
20,CCOc1ccc(C(=O)Nc2cc(OC)ccc2OC)cc1,0.11% (inactive)
21,CN1CCC(=NNC(=O)CN(c2cccc(Cl)c2)S(C)(=O)=O)CC1,-0.4% (inactive)
22,O=C(COC(=O)c1n[nH]c2ccccc12)NCc1ccccc1,8.45% (active)
23,CCN(CC)c1nc(-c2ccccc2)cc(C(F)(F)F)c1C#N,10.8% (active)
